HTT cytoprotect: cytoprotection in Huntington HTT-Q103 PC12 cell model. PC12 HTT-Q103 induced, cytoprotection, ATP luminescence, 40 h. Potency, µM (highest dose often 56.4 µM), usual class: activators. 230,000 tested, 0.14% active; further: nearly all actives have a fitted effect of over 45% in size
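Compounds added alongside 100 nM tebufenozide, which induces toxic Q103 huntingtin exon 1-GFP in stable PC12 cells; surviving cells quantified by luminescent ATP measurement. Medium: phenol red-free DMEM, 5% equine and 5% calf serum.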
HPGD block: HPGD (human) dehydrogenase inhibition. AID 894. Potency, µM, actives largely listed as inhibitors. 150,000 tested, 4.3% active. purified HPGD, NADH fluorescence kinetic, PGE2 substrate; active means well fitted inhibition curve with a large enough effect, not every such curve was filed as active; inconclusive means small, poorly fitted or top-dose-only effect, or another doubt; inactive means no such curve, though single readings can be large or run the other way
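NADH formation kinetics: reaction with 30 uM PGE2 and 1 mM NAD+ (final), 20 nM enzyme, Tris-HCl pH 8 with Tween 20, after 15 min compound preincubation at room temperature. Fluorescence change, last versus first of five reads.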
IMPase inh: cell-permeable inhibitors of inositol monophosphatase (IMPase); P97697; CHO-M1 cells, IP1 accumulation, HTRF TR-FRET ratio; inhibition (IP1 accumulation), % at 46.1 µM; 120,000 tested, under 10 active; AID 901; active means well fitted curve in the direction sought with a large enough effect in the signal ratio, not every such curve was filed as active; inconclusive means small, poorly fitted or top-dose-only effect, or a change in a side signal; inactive means no such curve, though single readings can be large or run the other way; the % refers to the signal ratio;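 further: cells stimulated with carbachol in lithium chloride buffer; higher means more IMPase inhibition seen as more IP1 and lower FRET ratio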
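Carbachol-driven Gq signalling in CHO-M1 cells (2000/well) generates IP1. Compounds that block IMPase raise IP1 and so reduce the FRET signal from Eu-anti-IP1 and d2-IP1 after a 10 min room-temperature lysis.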
ALDH1A1 inh: inhibitors of human aldehyde dehydrogenase 1A1 | Potency, µM (titrated, usually from 75.3 µM), most hits filed as inhibitors | P00352 | 220,000 tested, 7.3% active | Purified ALDH1A1, NADH fluorescence, propionaldehyde substrate; active means well fitted inhibition curve with a large enough effect, not every such curve was filed as active; inconclusive means small, poorly fitted or top-dose-only effect, or another doubt; inactive means no such curve, though single readings can be large or run the other way
Target sequence (P00352 whole entry, looked up): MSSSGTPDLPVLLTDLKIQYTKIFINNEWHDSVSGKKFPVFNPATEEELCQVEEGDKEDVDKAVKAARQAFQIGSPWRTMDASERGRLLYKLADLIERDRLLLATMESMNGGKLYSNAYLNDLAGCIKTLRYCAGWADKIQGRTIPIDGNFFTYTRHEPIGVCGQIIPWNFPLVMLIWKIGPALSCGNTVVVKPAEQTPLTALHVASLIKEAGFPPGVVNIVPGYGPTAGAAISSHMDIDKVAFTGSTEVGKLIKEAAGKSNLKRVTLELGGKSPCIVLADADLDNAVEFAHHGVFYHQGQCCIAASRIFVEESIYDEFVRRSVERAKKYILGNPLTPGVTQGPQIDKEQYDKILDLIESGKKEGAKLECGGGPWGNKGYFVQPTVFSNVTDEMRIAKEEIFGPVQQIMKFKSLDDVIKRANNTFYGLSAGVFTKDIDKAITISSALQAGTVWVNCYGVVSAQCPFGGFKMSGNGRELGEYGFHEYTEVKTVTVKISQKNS
HttQ103 aggreg: inhibitors of mutant huntingtin aggregate formation in PC12 cells | PC12 HttQ103-GFP aggregates, Acumen cytometry, 40 h | Potency, µM (top dose mostly 46.1 µM), usual class: inhibitors | AID 1688 | 220,000 tested, 1.1% active; further: nearly all actives have a fitted effect of over 60% in size
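Ecdysone-promoter PC12 model expressing HTT exon 1 Q103 fused to GFP, induced by tebufenozide at 100 nM final. Compounds titrated; aggregates sized 1–25 µm scored on a 488 nm laser cytometer.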
IMPase Li inh: membrane-permeable IMPase blocker, potentiated with lithium | CHO-M1 cells, IP1 TR-FRET (IP-One), carbachol + lithium | AID 1457 | Potency, µM (top dose mostly 59.4 µM), actives largely listed as inhibitors | 210,000 tested, 0.35% active;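 further: IP1 builds up when IMPase is blocked and the TR-FRET signal falls; nearly all actives have a fitted effect of over 50% in size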
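IP1 accumulation measured by competitive TR-FRET in lysed CHO-M1 cells after 30 min compound exposure at 37C, with a small lithium addition to potentiate weak responses. Hill-equation AC50 from ratio and donor-channel data.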
Of the large screens only hits and unclear results are named; the others gave an inactive call. In the library only some 9.4% were active in any assay of this set; here they are far more common. Unless noted, the call rests on the fitted dose curve; in most records, active means well fitted curve in the direction sought with a large enough effect; inconclusive means small, poorly fitted or top-dose-only effect, or another doubt; inactive means no such curve, though single readings can be large; an effect the other way counts as inactive or inconclusive.

CCC(=O)N1CCN(c2ccc(Cl)cc2NC(=O)Cc2ccccc2)CC1	ALDH1A1 inh 5µM
C=C1NC(=O)c2cc(CN(C)c3ccc(C(=O)N[C@@H](CCC(=O)O)C(=O)O)s3)ccc2N1	HTT cytoprotect inconclusive (no result: HPGD block, IMPase inh, ALDH1A1 inh, IMPase Li inh)
COc1cc(NC(=O)c2cc(Cl)ccc2Cl)ccc1NC(=O)c1cc2ccccc2o1	none (no result: HTT cytoprotect, HPGD block, ALDH1A1 inh, HttQ103 aggreg, IMPase Li inh)
COC1=C(C(=O)c2ccccc2)C(=O)C2(CC=C(C)C)C[C@H](C(=O)OCC(F)(F)F)C(C)(C)[C@@]1(CC=C(C)C)C2=O (tested in a mixture with another compound)	HTT cytoprotect inconclusive (no result: IMPase inh, HttQ103 aggreg)
COc1ccc(Oc2ncc3nc(-c4cccs4)c(=O)n(Cc4cccc(OC)c4)c3n2)cc1	ALDH1A1 inh inconclusive (no result: IMPase inh, HttQ103 aggreg)
C=C(C)CNC(=S)Nc1sc2c(c1C(=O)OCC)CC(C)(C)OC2	ALDH1A1 inh 12.6µM (no result: HPGD block, IMPase Li inh)
CN(C)CCN(C(=O)c1ccc(Br)s1)c1nc2cc3c(cc2s1)OCCO3	none (no result: HPGD block, IMPase inh)
Cc1ccc(C)c(N2C(=O)c3ccc(C(=O)OCC(=O)c4c(N)n(C)c(=O)n(C)c4=O)cc3C2=O)c1	ALDH1A1 inh 20µM (no result: IMPase inh)
O=C(NCc1ccco1)Nc1ccc(Br)cc1	none
CSc1ccccc1C(=O)N1CCc2ccccc2C1	none (no result: HTT cytoprotect, HPGD block, IMPase inh)
CCOC(=O)c1c(NC(=O)CCN2CCOCC2)sc2c1CC(C)(C)OC2	ALDH1A1 inh 22.4µM
CCOC(=O)c1c(NC(=O)CN2CCOCC2)sc2c1CC(C)(C)OC2	ALDH1A1 inh 14.1µM
CC(=O)Nc1ccc(SCC(=O)c2cc(C)n(CC(F)(F)F)c2C)cc1	ALDH1A1 inh 20µM
CC(C)c1cccc(OCCCCN(C)C)c1	ALDH1A1 inh inconclusive (no result: HPGD block, IMPase inh)
N[C@@H](Cc1ccccc1)c1nnc(SCc2ccccc2Cl)o1	HPGD block 28µM, ALDH1A1 inh inconclusive
O=C(CSc1ncnc2ccccc12)c1cccs1	ALDH1A1 inh 11µM, HttQ103 aggreg inconclusive (no result: HPGD block, IMPase inh)
COc1cc(OC)c(C2CC(=O)N3CN(C)CSC3=C2C#N)cc1OC (stereo not drawn)	HPGD block 8.9µM, ALDH1A1 inh 8.9µM
O=C(N/N=C/c1cccnc1)c1cc(-c2cccs2)nc2ccccc12	HPGD block inconclusive, ALDH1A1 inh inconclusive (no result: IMPase inh)
COc1ccc(Sc2nc(-c3ccccn3)ncc2OC)cc1	ALDH1A1 inh inconclusive, HttQ103 aggreg inconclusive (no result: HPGD block, IMPase inh)
COc1cnc(-c2ccccn2)nc1Sc1ccccc1	ALDH1A1 inh 10µM (no result: HPGD block, IMPase inh)
CCSc1ccccc1C(=O)NCc1ccco1	HPGD block 13µM
CCOC(=O)c1cc(C(=O)OCC)c(=O)[nH]c1C	ALDH1A1 inh inconclusive (no result: HTT cytoprotect, IMPase inh)
COC(=O)CNC(c1ccccc1)c1cc(Br)ccc1NC(C)=O (stereo not drawn)	HTT cytoprotect 3.2µM (no result: HPGD block, IMPase inh)
CC/C(=N\NC(C)=O)c1ccc(OC(F)F)cc1	none (no result: HPGD block, IMPase inh)
Clc1ccc(C2=NNC(=NCc3ccc4c(c3)OCO4)SC2)cc1	ALDH1A1 inh 22µM (no result: HPGD block, IMPase Li inh)
O=C(c1ccc(Cl)nc1)N1CCc2ccccc2C1	HPGD block 7.9µM
COc1c2c(nc3ccccc13)O[C@H]([C@@](C)(O)CO)C2	none (no result: HttQ103 aggreg)
Cc1cccc2c1N(CCOc1ccc(C(C)(C)C)cc1)C(=O)C2=O	ALDH1A1 inh 0.5µM
CCN(CC(=O)O)CC(=O)O	none (no result: IMPase inh, HttQ103 aggreg)
CC/C(=N\NC(=O)c1ccc(CN(C)S(=O)(=O)c2ccc(C)cc2)cc1)c1ccc(OC(F)F)cc1	ALDH1A1 inh 13µM (no result: IMPase inh)
CCOC(=O)C1(C)/C(=N/Nc2ccc(S(N)(=O)=O)cc2)C(=O)C(=O)N1c1ccccc1 (stereo not drawn)	ALDH1A1 inh 18µM (no result: HPGD block, IMPase inh)
Cc1ccc(OCCC(=O)O)cc1	none (no result: HPGD block, IMPase inh, IMPase Li inh)
COc1cc2nc3c(c([Si](C)(C)C(C)(C)C)c2cc1OC)Cn1c-3cccc1=O	HPGD block inconclusive, ALDH1A1 inh inconclusive (no result: IMPase inh, HttQ103 aggreg)
COC(=O)Cc1cn(-c2ncc(C(F)(F)F)cc2Cl)c2ccccc12	HPGD block inconclusive, ALDH1A1 inh inconclusive

Compound activity: PubChem BioAssay, National Center for Advancing Translational Sciences (NCATS)
